In PubChem BioAssay one finds composite z-score and z-score data, which are given here for 5 molecules.

The source made the active and inactive calls. Unless noted, how the calls were made is not given here.

The nature of experiment [1]: compounds binding Alexa647 anti-His antibody – biochemical, small-molecule microarray, 635 nm fluorescence, artefact control for SMM control protein annotation, primary screen (AID 1128).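 Further: score merges feature fluorescence with signal-to-noise for each printed compound spot.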 The note with it: higher = more signal.
Experiment [2] deals with Human papillomavirus type 1a E7 protein (residues 1-88). Briefly: HPV1a E7 small-molecule binders, primary screen, biochemical, small-molecule microarray, residues 1-88, 635 nm (AID 1129). The settings on record: small-molecule microarray binding, fluorescence 635 nm; higher = more signal.
The target in experiment [3] is Focal adhesion kinase 1 (Homo sapiens) (UniProt Q05397). The experiment is described as follows: PTK2 protein binding on printed compound slides – biochemical, small-molecule microarray, 635/667 nm fluorescence, BSA, DTT, primary screen (AID 1130).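 Further: composite of spot emission at 667 nm and signal to noise over triplicate slides.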 The settings on record: 635 nm fluorescence, higher = more signal.
The test system of experiment [4] is Fibrinogen (Alexa647-labelled). Briefly: Alexa647-fibrinogen binding to printed small molecules – biochemical, small-molecule microarray, 635/667 nm fluorescence, artefact control for SMM control-protein annotation, profiling panel (AID 1131).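 Further: z-score merges 667 nm fluorescence with per-spot signal-to-noise over triplicate slides.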 The settings on record: fibrinogen-A647 binding fluorescence, higher = more signal.
In experiment [5] the target is Follistatin (Homo sapiens) (UniProt P19883). Briefly: FST protein binding to printed compounds – biochemical, small-molecule microarray, 635/667 nm fluorescence, primary screen (AID 1132). The settings on record: 635 nm fluorescence, higher = more signal.
Experiment [6] addresses Fibroblast growth factor 2 (Homo sapiens) (UniProt P09038). The experiment is described as follows: basic fibroblast growth factor binding to printed compounds – biochemical, small-molecule microarray, 635/667 nm fluorescence, primary screen (AID 1133). The note with it: FGF2, fluorescence 635/667, higher = more signal.
Experiment [7] can be described thus: JC-1 mitochondrial potential readout, lung cancer cells – cell-based, A549, JC-1 fluorescence, basal, 24 h, 100 nL, profiling panel (AID 1138).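 Further: A549 lung adenocarcinoma cells under basal conditions with no added stimulus; test concentration not given here.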 The note with it: higher = more signal.
Experiment [8] relates to Lefty1. Briefly: Lefty1 protein binding to printed compounds – biochemical, small-molecule microarray, 635/667 nm fluorescence, primary screen (AID 1139). The settings on record: fluorescence 635/667, higher = more signal.
For experiment [9], the system named is wheat germ agglutinin (Triticum aestivum), Alexa647-labelled. Briefly: Alexa647-WGA lectin binding to printed small molecules – biochemical, small-molecule microarray, 635/667 nm fluorescence, artefact control for SMM control-protein annotation, profiling panel (AID 1140).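 Further: score merges 667 nm feature emission with signal to noise over triplicate slides.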 The note with it: WGA-A647 binding, 635 nm fluorescence, higher = more signal.
In experiment [10] the target is Luciferin 4-monooxygenase (Photinus pyralis) (UniProt P08659). The experiment is described as follows: inhibition of purified Photinus pyralis luciferase – biochemical, luminescence, purified enzyme, 2006 set, primary screen (AID 1141).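 Further: cell-free assay with purified firefly luciferase at 100 ng per well in PBS; test concentration not given here.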 The settings on record: purified firefly luciferase, SteadyGlo luminescence, 30 min; higher = more signal, called active from +8 up or from −8 down.

Experiment [11] concerns Wnt5a (protein binding on small-molecule microarray). The experiment is described as follows: small molecules binding Wnt5a protein – biophysical, small-molecule microarray, 635/667 nm fluorescence, primary screen (AID 1142).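 Further: fluorescence read at 667 nm with signal to noise per printed feature.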 The note with it: 635 nm fluorescence, higher = more signal.
The nature of experiment [12]: ATP-based viability of Huh7 replicon cells – cell-based, CellTiter-Glo luminescence, basal, 48 h, cytotoxicity control for HCV replication inhibitor project, primary screen (AID 1143).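 Further: Huh7 hepatoma cells carrying a hepatitis C replication reporter with no stimulus; test concentration not given here.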 The settings on record: higher = more signal, called active from +8 up or from −8 down. Background: Replicon systems follow genome replication, usually without infectious particles.
The nature of experiment [13]: Pseudomonas biofilm growth suppression – PAO1 strain, BacTiter-Glo luminescence, LB-PBS, primary screen (AID 1144). The note with it: P. aeruginosa PAO1 biofilm, 12 h, higher = more signal.
Experiment [14] in a line: basal CRE-LacZ reporter activity in PC12 – cell-based, unstimulated, primary screen (AID 1145). The settings on record: no forskolin, luminescence, 4.5 h, higher = more signal, called active from +8 up or from −8 down.
Experiment [15] in a line: forskolin-driven CRE-LacZ activity in PC12 – cell-based, CRE-LacZ reporter, forskolin-stimulated, primary screen (AID 1146).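 Further: PC12 cells with 6xCRE LacZ reporter stimulated by forskolin 10 µM; beta-galactosidase reporter signal reflecting CREB driven transcription.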 The settings on record: luminescence, 4.5 h, higher = more signal, called active from +8 up or from −8 down.
For experiment [16], the target named is Streptavidin (Streptomyces avidinii) (UniProt P22629). Briefly: compounds binding control protein streptavidin – biophysical, small-molecule microarray, 635/667 nm fluorescence, artefact control for SMM compound annotation, primary screen (AID 1147).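 Further: signal reflects streptavidin binding to arrayed compounds as a control protein.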 The settings on record: higher = more signal.
Experiment [17] in a line: probe aInhba binding on compound microarray – biochemical, small-molecule microarray, 635/667 nm fluorescence, primary screen (AID 1148).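 Further: score merges 667nm spot fluorescence with signal-to-noise for antibody binding to printed compounds.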 The note with it: higher = more signal.
Experiment [18] has as its target Torsin-1A (Homo sapiens) (UniProt O14656). Briefly: TOR1A wild-type binding on microarray – cell lysate, small-molecule microarray, lysate, 635/667 nm, primary screen (AID 1149). The note with it: COS7 hTOR1A-WT lysate, 635 nm fluorescence, higher = more signal.
For experiment [19] the target is unchanged. The experiment is described as follows: torsin A mutant lysate binding on microarrays – cell lysate, small-molecule microarray, COS7 lysate, 635/667 nm fluorescence, primary screen (AID 1150).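 Further: score pools 667 nm emission and signal to noise measuring lysate protein binding.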 The settings on record: COS7 hTOR1A mutant lysate, 635 nm fluorescence, higher = more signal.
The test system of experiment [20] is Sonic hedgehog protein (Shh). The experiment is described as follows: Sonic hedgehog microarray binding compounds – biochemical, small-molecule microarray, 635/667 nm fluorescence, primary screen (AID 1151).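 Further: Shh protein binding to compounds spotted on small-molecule microarray slides; score combines spot fluorescence intensity with signal-to-noise across triplicate slides.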 The note with it: 635 nm fluorescence, higher = more signal.

Sequence of Fibroblast growth factor 2 (Homo sapiens) (P09038 whole entry, looked up): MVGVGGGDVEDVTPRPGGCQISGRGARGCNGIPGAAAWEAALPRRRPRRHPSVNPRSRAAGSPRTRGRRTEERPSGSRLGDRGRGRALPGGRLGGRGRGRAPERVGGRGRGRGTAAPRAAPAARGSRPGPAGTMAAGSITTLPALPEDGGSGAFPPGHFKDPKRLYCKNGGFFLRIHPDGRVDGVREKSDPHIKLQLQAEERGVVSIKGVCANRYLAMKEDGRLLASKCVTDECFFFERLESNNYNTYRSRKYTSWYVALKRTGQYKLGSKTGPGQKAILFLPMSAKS
Sequence of Luciferin 4-monooxygenase (Photinus pyralis) (P08659 whole entry, looked up): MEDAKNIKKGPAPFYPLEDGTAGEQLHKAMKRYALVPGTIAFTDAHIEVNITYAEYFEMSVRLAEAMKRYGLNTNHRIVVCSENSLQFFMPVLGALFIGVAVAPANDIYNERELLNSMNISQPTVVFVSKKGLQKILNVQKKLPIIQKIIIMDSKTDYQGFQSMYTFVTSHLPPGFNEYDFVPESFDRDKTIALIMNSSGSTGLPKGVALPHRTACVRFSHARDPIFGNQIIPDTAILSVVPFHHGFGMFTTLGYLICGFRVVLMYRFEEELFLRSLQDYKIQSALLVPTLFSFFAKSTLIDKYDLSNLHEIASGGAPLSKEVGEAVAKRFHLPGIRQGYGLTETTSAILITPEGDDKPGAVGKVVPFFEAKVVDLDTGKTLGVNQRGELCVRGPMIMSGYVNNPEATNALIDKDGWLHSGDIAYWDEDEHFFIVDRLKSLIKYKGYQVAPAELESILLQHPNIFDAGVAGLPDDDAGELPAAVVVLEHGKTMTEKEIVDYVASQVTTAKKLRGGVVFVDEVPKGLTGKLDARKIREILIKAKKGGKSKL
Sequence of Streptavidin (Streptomyces avidinii) (P22629 whole entry, looked up): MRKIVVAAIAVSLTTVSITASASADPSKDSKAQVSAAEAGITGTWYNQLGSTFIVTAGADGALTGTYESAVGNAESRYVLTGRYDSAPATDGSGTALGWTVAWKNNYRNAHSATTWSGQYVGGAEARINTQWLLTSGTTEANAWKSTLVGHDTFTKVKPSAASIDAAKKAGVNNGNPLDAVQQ
Sequence of Focal adhesion kinase 1 (Homo sapiens) (Q05397 whole entry, looked up): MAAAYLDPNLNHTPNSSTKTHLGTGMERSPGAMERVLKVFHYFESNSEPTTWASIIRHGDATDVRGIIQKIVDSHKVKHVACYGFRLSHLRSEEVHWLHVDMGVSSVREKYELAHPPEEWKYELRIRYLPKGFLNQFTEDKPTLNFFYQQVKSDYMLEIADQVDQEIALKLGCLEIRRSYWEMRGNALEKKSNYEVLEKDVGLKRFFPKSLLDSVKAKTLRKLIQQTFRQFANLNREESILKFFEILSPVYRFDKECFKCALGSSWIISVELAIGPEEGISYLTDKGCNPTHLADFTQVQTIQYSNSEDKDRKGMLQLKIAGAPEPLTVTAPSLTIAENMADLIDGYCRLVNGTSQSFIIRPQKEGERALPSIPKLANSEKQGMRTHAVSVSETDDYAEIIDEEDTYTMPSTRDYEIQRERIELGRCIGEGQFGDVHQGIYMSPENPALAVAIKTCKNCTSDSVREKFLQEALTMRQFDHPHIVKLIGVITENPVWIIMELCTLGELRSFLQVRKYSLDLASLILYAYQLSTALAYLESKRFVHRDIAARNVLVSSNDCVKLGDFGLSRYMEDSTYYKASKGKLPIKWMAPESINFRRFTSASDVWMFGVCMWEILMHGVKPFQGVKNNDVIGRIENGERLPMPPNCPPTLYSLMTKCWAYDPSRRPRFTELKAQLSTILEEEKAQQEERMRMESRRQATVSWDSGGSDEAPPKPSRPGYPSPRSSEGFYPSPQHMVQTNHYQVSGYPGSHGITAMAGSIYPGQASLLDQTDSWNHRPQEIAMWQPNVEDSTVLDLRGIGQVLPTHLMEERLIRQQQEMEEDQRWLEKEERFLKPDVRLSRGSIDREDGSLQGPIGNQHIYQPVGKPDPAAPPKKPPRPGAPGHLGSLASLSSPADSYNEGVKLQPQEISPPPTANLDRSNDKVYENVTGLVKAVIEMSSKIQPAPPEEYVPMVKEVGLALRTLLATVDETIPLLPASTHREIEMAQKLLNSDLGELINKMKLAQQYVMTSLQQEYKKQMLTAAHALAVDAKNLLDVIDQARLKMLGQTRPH
Sequence of Torsin-1A (Homo sapiens) (O14656 whole entry, looked up): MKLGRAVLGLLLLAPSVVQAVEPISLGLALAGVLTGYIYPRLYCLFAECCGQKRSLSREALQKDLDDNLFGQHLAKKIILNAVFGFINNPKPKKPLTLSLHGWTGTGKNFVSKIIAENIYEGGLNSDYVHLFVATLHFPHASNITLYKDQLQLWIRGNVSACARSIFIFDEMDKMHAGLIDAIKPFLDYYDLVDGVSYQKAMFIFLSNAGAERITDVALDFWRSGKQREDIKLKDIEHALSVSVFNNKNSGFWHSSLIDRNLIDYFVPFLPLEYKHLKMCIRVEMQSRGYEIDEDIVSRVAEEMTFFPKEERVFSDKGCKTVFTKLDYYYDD
Sequence of Follistatin (Homo sapiens) (P19883 whole entry, looked up): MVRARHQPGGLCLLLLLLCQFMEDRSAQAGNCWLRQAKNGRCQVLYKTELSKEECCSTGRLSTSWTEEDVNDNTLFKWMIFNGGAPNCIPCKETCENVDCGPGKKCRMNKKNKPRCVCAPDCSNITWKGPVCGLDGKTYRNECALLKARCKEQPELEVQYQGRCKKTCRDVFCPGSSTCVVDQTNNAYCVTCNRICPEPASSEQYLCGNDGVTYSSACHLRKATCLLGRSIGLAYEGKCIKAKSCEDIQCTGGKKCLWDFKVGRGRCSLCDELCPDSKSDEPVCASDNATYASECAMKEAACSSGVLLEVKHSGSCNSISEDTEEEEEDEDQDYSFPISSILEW

`CCOC(=O)C[C@H]1[C@H](OC(=O)c2ccc(-c3ccccc3)cc2)[C@@H](NC(=O)c2ccc3ccccc3c2)c2cc(OCCCO)ccc2N1C(=O)c1ccccc1`: the composite z-score in experiment [1] stood at 0.137; in experiment [2] it was 1.05; in experiment [3] it was 0.19; in experiment [4] it was 0.118; in experiment [5] it was 0.0533; in experiment [6], 0.831. In addition, the composite z-score turned out to be 0.669 in experiment [8]; 0.3 in [9]; 0.247 in experiment [11]; 0.114 in experiment [16]; 0.0497 in experiment [17]; 0.742 in experiment [18]. In addition, the values for the composite z-score in experiment [19] and in experiment [20] were 0.988 and 0.27, respectively. For the same molecule, the z-score in experiment [7] was 0.257; in experiment [10], 0.61 (inactive); in experiment [12], -0.433 (inactive); in experiment [13], 0.0625 (inactive); in experiment [14], 0.544 (inactive); in [15], 1.09 (inactive).

On to `C=C(COC)/C(=C/C[C@@H](OC(C)=O)c1ccccc1OCCO)c1cc(C(=O)OC)ccc1OC`, for which the composite z-score in [1] is 2.21; in experiment [2], 0.461; in [3], -0.102; in experiment [4] it was -0.325; in experiment [5], 0.569; in experiment [6], 0.36. The composite z-score was 0.624 in experiment [8]; 0.344 in experiment [9]; 0.143 in experiment [11]; -0.333 in experiment [16]; -0.188 in [17]; 0.237 in experiment [18]. Also, the composite z-score in [19] amounted to 0.612; in experiment [20], 0.94. Besides, the z-score was 1.75 in experiment [7]; -1.47 (inactive) in experiment [10]; -1 (inactive) in [12]; -0.765 (inactive) in experiment [13]; 11.4 (active) in experiment [14]; 0.323 (inactive) in experiment [15].

For `C=CCC(OC(C)=O)[C@@H]1[C@@H](N(Cc2ccc(-c3cccc(C(F)(F)F)c3)o2)C(=O)c2cccc3ccccc23)c2cc(OCCCO)ccc2N1C(=O)c1ccc2ccccc2n1` (stereo not given in full), the composite z-score was -0.188 in [1]; -0.696 in [2]; -0.323 in [3]; -0.0203 in experiment [4]; 0.587 in [5]; 0.0226 in [6]. In addition, the composite z-score in experiment [8] was 0.375; in experiment [9], -0.0681; in experiment [11] it was -0.0713; in experiment [16], -0.32; in experiment [17] it was -0.024; in [18] it was 0.17. Further, the composite z-score is -0.662 in experiment [19] and 0.259 in [20]. Further, the z-score in experiment [7] was -0.431; in [10], 0.587 (inactive); in experiment [12] it was -1.33 (inactive); in experiment [13] it was -0.214 (inactive); in experiment [14], -0.258 (inactive); in experiment [15] it was 0.0155 (inactive).

In the case of `O=C1c2ccccc2[C@@]2(Cc3ccccc3N(Cc3ccccc3)C2=O)[C@H](c2ccc(CO)cc2)N1Cc1ccccc1`, the composite z-score in experiment [1] was -1.16; in experiment [2] it was -1.58; in experiment [3], -0.667; in experiment [4] it was -0.936; in experiment [5], -1; in experiment [6], -1.01. Besides, the composite z-score is -1.09 in experiment [8]; 0.168 in experiment [9]; -0.201 in experiment [11]; -0.0807 in experiment [16]; -0.176 in [17]; -0.953 in experiment [18]. In addition, the results for the composite z-score in experiment [19] and in [20] were -0.773 and -0.907, respectively. For the same molecule, the z-score was 0.0926 in experiment [7]; 0.407 (inactive) in experiment [10]; 0.579 (inactive) in experiment [12]; -0.124 (inactive) in experiment [13]; 0.0279 (inactive) in [14]; 0.806 (inactive) in [15].

Consider `COC(=O)[C@@]1(Cc2ccc(OC)cc2)[C@H]2c3cc(C(=O)N4CCCC4)n(CCc4ccc(OC)c(Br)c4)c3C[C@H]2CN1C(=O)c1ccccc1`, for which the composite z-score is 1.66 in experiment [1]; 1.16 in [2]; 0.946 in [3]; 0.406 in [4]; -0.533 in [5]; -0.381 in experiment [6]. The composite z-score was -1.13 in experiment [8]; 0.345 in [9]; -0.0726 in experiment [11]; 0.0687 in [16]; 0.195 in [17]; 0.373 in experiment [18]. In addition, the composite z-score in experiment [19] is 0.57; in [20], -0.908. Further, the z-score in experiment [7] was 0.914; in [10] it was 0.626 (inactive); in experiment [12], -0.0564 (inactive); in experiment [13], 0.24 (inactive); in [14] it was 0.387 (inactive); in [15], 0.132 (inactive).
